Assay outcomes from PubChem.
DAX1 inh-1 = DAX1 (NR0B1) inhibitors, primary screen, cell-based, HEK293, Gal4-DAX1, luciferase luminescence. Nuclear receptor subfamily 0 group B member 1 (Homo sapiens), P51843. HEK293 Gal4-DAX1 luciferase reporter. inhibition, % at 6.75 µM. 340,000 compounds, 0.99% hits. AID 504766, 2011;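 active = inhibition above the mean over all tested compounds plus 3 SD, cut at about 4.2% in these data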;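 note: 0% = DAX1-transfected cells with DMSO and 100% = empty-vector control cells with DMSO; inhibition shows as a rise in luminescence from relieved DAX1 repression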
Target sequence (P51843 207-470 limits assumed): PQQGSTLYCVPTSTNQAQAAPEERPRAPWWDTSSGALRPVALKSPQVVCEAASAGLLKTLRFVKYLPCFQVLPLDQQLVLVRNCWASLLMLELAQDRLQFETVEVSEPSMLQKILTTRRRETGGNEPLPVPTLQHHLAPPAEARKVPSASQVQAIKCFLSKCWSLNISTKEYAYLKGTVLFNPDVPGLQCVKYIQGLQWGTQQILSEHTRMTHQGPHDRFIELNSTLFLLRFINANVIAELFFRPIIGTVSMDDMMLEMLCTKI
hcDAF-12 act = H. contortus DAF-12 nuclear receptor activators, primary screen, cell-based, luminescence, HEK293, lit1-tk-luc reporter; HEK293 hcDAF-12 lit1-tk-luc reporter; 0% DMSO, 100% Δ7-dafachronic acid; activation, % at 6.8 µM; 370,000 compounds, 1.4% hits; AID 652067, 2013;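 active = activation above the mean of all tested compounds plus 3 SD, cut at about 5.5% in these data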;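 note: 100% = response to 3 µM Δ7-dafachronic acid high control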
hgDAF-12 ag = H. glycines DAF-12 receptor agonists, primary screen, cell-based, luminescence, HEK293, GAL4 fusion, UAS-luciferase; Nuclear hormone receptor DAF-12 (Heterodera glycines), GAL4 fusion; HEK293 GAL4-hgDAF12 UAS-luciferase reporter, agonist luminescence; normalized to butyrate control; activation, % at 6.8 µM; 370,000 compounds, 1.8% hits; AID 687014, 2013;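 active = activation above a cutoff set at the mean of all screened compounds plus 3 SD, cut at about 10% in these data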;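 note: 0% = DMSO wells and 100% = sodium butyrate wells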
ssDAF-12 act = S. stercoralis DAF-12 nuclear receptor activators, primary screen, cell-based, luminescence, HEK293, GRIP1 co-expression, lit1-tk-luc. HEK293 ssDAF-12/GRIP1 lit1-tk-luc reporter; % of 3 µM dafachronic acid response. activation, % at 6.8 µM. 370,000 compounds, 1% hits. AID 652126, 2013;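 active = activation above the mean over all tested compounds plus 3 SD, cut at about 0.9% in these data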;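 note: 0% = DMSO-only wells and 100% = 3 µM delta7-dafachronic acid wells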
DAX1 inh-2 = DAX1 (NR0B1) inhibitors on StAR promoter, primary screen, cell-based, luminescence, SF-1 (NR5A1), full-length DAX-1. HEK293T StAR-luciferase reporter, SF-1/DAX-1 repression relief. inhibition, % at 6.8 µM. 370,000 compounds, 1.1% hits. AID 652010, 2013;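 active = inhibition above the mean over all tested compounds plus 3 SD, cut at about 3.6% in these data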;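 note: 0% = DAX-1 cells with DMSO and 100% = cells lacking DAX-1 with DMSO; higher inhibition means more luminescence from relief of DAX-1 repression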
* marks the source's active call; other numbers are inactive results; . = no result shown. Compounds with a hit are over-represented: about 4.1% of the library has one in this group of screens.

SMILES	DAX1 inh-1	hcDAF-12 act	hgDAF-12 ag	ssDAF-12 act	DAX1 inh-2
CCOC(=O)C(CNc1ccc(OCc2ccccc2)cc1)NC(=O)c1ccccc1 (stereo unspecified)	.	2.8	8.9	-0.7	0.6
Cc1ccc2nc(SCC3CCCCO3)[nH]c2c1 (stereo unspecified)	-2.3	5.4	12.2*	-0.2	2.9
COCCCNC(=O)c1oc2ccc(S(=O)(=O)N3CCOCC3)cc2c1C	4.9*	-0.7	1.9	-1.4	0.3
CN1OC[C@@H]2CN(C(=O)C3CCCCC3)[C@H](c3ccc(N4CCCCC4)cc3)C[C@@H]21	.	-0.3	-4.8	-0.5	0.1
CCN1C(=NCCc2c[nH]c3ccccc23)N[C@@H](c2ccccc2)[C@H](C(=O)OC)[C@H]1C	1.6	3.3	3.4	0.3	0.3
O=C(COC(=O)c1c(F)cccc1Cl)NCC1CCCCC1	1.1	-0.1	11.1*	-0.9	0.1
O=C(c1[nH]c(C(F)(F)F)nc1-c1ccccc1)N1CCc2c([nH]c3ccccc23)C1	.	-0.3	-1.1	-0.6	-3.6
Oc1ccc(/C=N/Nc2ccc(C(F)(F)F)cn2)cc1	-0.3	2.6	8.6	0.2	4.4*
COc1cccc(C(=O)N[C@H](C(=O)N2CCC[C@H]2C(=O)NCCc2ccccc2Cl)C2CCCCC2)c1	.	-0.7	-4.3	-1.1	1.6
O=C(Nc1cccc(NC(=O)c2ccc(Cl)cc2)n1)c1ccc(Cl)cc1	0.7	0.4	1.4	-1.3	-0.3
COc1cccc(C2Oc3ccccc3C3CC(c4cccs4)=NN32)c1 (stereo unspecified)	.	5.8*	6.6	-0.6	0.8
COc1ccc(O)c(-c2cc(-c3cccs3)[nH]n2)c1	1.8	5.8*	10.0	1.1*	0.1
CC(C)(C)c1cc(NCCCn2ccnc2)n2ncc(-c3ccc(Cl)cc3)c2n1	1.2	1.5	10.4*	-0.8	0.4
C[C@@H]1CN([C@H](C)CO)C(=O)CCCn2nncc2CO[C@H]1CN(C)C(=O)c1ccc2ccn(C)c2c1	0.8	1.7	-0.7	-1.1	0.4
O=S(=O)(Nc1nc2ccccc2s1)c1cnc(Cl)c(Br)c1	1.6	4.8	-0.3	1.0*	0.8
O=C(CN1CCOc2ccccc21)NCc1ccccc1	0.3	5.8*	1.0	0.2	-0.5
O=C(NC1CCCCN(Cc2ccc(Cl)cc2)C1=O)c1ccc(F)cc1 (stereo unspecified)	.	-2.0	-0.4	-1.5	-1.4
Cc1cccc(NC(=O)NCc2ccc3c(c2)OCO3)c1	1.6	-1.3	8.4	-1.4	4.4*
Cc1ccc(C(=O)Nc2ccc(N3CCN(C)CC3)cc2)cc1C	4.7*	3.0	8.6	-0.3	1.3
O=C(COc1ccccc1C(=O)NCc1ccccc1)Nc1ccc(I)cc1	.	-2.5	-2.0	-1.7	-2.2
Cc1ccc(NC(=O)CSc2nnc(CNC(=O)c3cccs3)o2)c(C)c1	0.2	0.3	-0.8	-1.3	0.6
O=C(Nc1ccc(Cl)cc1)C1C2CCCCC21 (stereo unspecified)	0.8	3.0	11.7*	1.2*	1.5
CCOc1ccc(C2Oc3nc(SC)nnc3-c3ccccc3N2C(C)=O)cc1OC (stereo unspecified)	6.0*	-1.8	-0.8	-0.7	0.0
CCc1c(C)nc(SCC(N)=O)c(C#N)c1C	-0.5	-1.7	1.0	-1.0	-0.1
COC(=O)CCc1nc2ccccc2[nH]c1=O	-0.7	-0.6	2.8	-1.5	0.6
SMILES	DAX1 inh-1	hcDAF-12 act	hgDAF-12 ag	ssDAF-12 act	DAX1 inh-2
CCN1C[C@@H]2[C@@H]3C(=O)N(C)C(=O)[C@@H]3[C@](Cc3ccccc3)(C(=O)OC)N2C1=NCc1ccccc1	0.7	-1.6	-1.7	-1.1	-0.9
COc1ccc(C2C(=O)NN=C2C)cc1 (stereo unspecified)	5.3*	0.0	1.4	-0.8	0.8
COc1ccc2c(c1)OC/C(=C/c1cccs1)C2=O	2.2	3.0	9.6	-0.4	4.2*
Cn1c2ccccc2c2cc(C(=O)NNC(=O)CCl)sc21	-2.0	6.2*	-2.2	-0.9	-2.5
COC(=O)c1sc(C(C)(C)C)cc1CS(=O)(=O)c1ccc(Cl)cc1	0.7	-2.2	0.1	-1.3	-0.1
CC1(C)C=C2C(N(CC3CC3)C(=N)N2C(=O)OCc2ccccc2)n2c(=O)n(-c3ccccc3)c(=O)n21 (stereo unspecified)	.	0.8	-0.7	-1.2	.
CCN(CC)S(=O)(=O)c1ccc(-c2nnc(SCC(=O)Nc3cc(OC)cc(OC)c3)o2)cc1	3.1	-0.7	10.9*	-1.6	-0.5
O=C(Nc1ccc(F)cc1)N1CCc2ccccc2C1	0.6	1.4	11.1*	0.4	0.8
CCOC(=O)N1CCN(C(=O)c2cc(COc3ccc(F)cc3F)on2)CC1	-0.5	-1.0	2.5	-0.6	0.6
CCn1c(SCC(=O)Nc2ccccc2-c2ccccc2)nnc1-c1ccc(C)cc1	.	-2.1	-0.1	-1.3	0.0
COC(=O)c1ccc2nc(NC(=O)CSCC(=O)OCC(=O)c3ccccc3)sc2c1	3.3	3.6	12.5*	0.2	1.7
COCCCN(C(=S)Nc1cc(C)cc(C)c1)C(C)c1ccncc1 (stereo unspecified)	-0.6	-0.7	-1.5	0.9*	-0.1
O=S(=O)(NCC1NCCc2ccccc21)c1ccccc1 (stereo unspecified)	8.3*	1.3	-2.0	-0.7	-0.1
O=C1C(=O)N(c2ccccc2)C(c2ccccc2[N+](=O)[O-])/C1=C(\O)c1ccccc1 (stereo unspecified)	-0.2	5.4	4.2	1.6*	-0.8
COc1ccc(-c2nc(CN3CCN(Cc4cccc(F)c4)CC3)c(C)o2)cc1	0.1	1.5	1.0	-1.1	0.4
O=C(OCc1cc(=O)n2ccsc2n1)C1(c2ccccc2)CC1	3.5	-0.3	2.8	-1.9	0.5
c1ccc(-c2ccc(-c3ccncn3)cc2)cc1	2.9	-0.1	11.9*	0.5	1.8
COC(=O)c1cc2c(c3c4cc(F)ccc4n(S(=O)(=O)c4cccc(C)c4)c13)C(=O)N(Cc1ccc(N(C)C)cc1)C2	.	0.2	2.2	-0.2	-0.1
Cc1c(Cl)cccc1NC(=S)C(=C([O-])c1ccc(Cl)s1)[n+]1ccccc1	1.2	1.0	-0.3	-0.1	0.2
Cc1cccnc1CN1CCN(C(=O)CCc2nnc(CCc3ccccc3)o2)CC1	0.4	0.5	4.7	-1.3	0.7
